PubChem BioAssay (NCATS)
Records with an inconclusive call do not appear. Active and inactive are the calls of the source. The call rests on the fitted dose curve; in most records, active means well fitted curve in the direction sought with a large enough effect; inconclusive means small, poorly fitted or top-dose-only effect, or another doubt; inactive means no such curve, though single readings can be large; an effect the other way counts as inactive or inconclusive.

Assays:
[1] = molecular target: Cellular tumor antigen p53 (Homo sapiens) (UniProt P04637); experiment: Primary qHTS for small molecule compounds that upregulate eGFP-tagged delta133p53alpha (in N-terminal) cells. (AID 2060322); details: NCI-H358 eGFP-delta133p53alpha fluorescence, 24 h; activation: active compounds read high;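 further: cells pre-induced with doxycycline then dosed without doxycycline; 0% = DMSO vehicle and 100% = reference activator; nearly all actives have a fitted effect of over 75% in size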
In short: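 NCI-H358 cells pre-induced 24 h with 10 ng/ml doxycycline for eGFP-delta133p53alpha, plated dox-free and exposed 24 h at 37C to titrated compounds. Fixed, Hoechst-stained; gated GFP peak intensity by laser scanning cytometry, normalized to DMSO (0%) and 57.5 uM 5-azacytidine (100%).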

[2] = molecular target: Aldehyde dehydrogenase, mitochondrial (Homo sapiens) (UniProt P05091); experiment: qHTS for Inhibitors of the Aldehyde Dehydrogenase Family (ALDH2) Primary screen (AID 2061308); details: ALDH2 enzyme inhibition qHTS, 1536-well; series mostly up to 56 µM;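 further: plate controls were vehicle for no effect and reference inhibitor for full effect; nearly all actives have a fitted effect of over 55% in size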
[3] = molecular target: Retinaldehyde dehydrogenase 3 (Homo sapiens) (UniProt P47895); experiment: qHTS for Inhibitors of the Aldehyde Dehydrogenase Family (ALDH1A3) Primary screen (AID 2061315); details: ALDH inhibition qHTS; series mostly up to 56 µM;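 further: plate controls were DMSO vehicle for no effect and reference inhibitor for full effect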

Sequence of Cellular tumor antigen p53 (Homo sapiens) (P04637 whole entry, looked up): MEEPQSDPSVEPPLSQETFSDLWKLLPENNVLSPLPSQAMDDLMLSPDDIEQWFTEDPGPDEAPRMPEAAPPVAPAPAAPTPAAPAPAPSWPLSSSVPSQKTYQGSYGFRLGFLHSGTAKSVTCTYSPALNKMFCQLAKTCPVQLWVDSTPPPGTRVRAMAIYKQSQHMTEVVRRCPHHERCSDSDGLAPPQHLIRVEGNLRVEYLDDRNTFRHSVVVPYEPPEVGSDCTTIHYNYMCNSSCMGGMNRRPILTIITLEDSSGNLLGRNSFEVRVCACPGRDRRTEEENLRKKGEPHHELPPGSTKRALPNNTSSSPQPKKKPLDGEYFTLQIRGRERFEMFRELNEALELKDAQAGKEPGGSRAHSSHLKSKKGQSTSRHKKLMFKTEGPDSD

CC1CC(=O)C2=C(O1)OC1(C)CCC3C(C)(C)C4OC4C(=O)C3(C)C1C2 (configuration not stated)
inactive: activation [1] 16.1% | Potency [2] | Potency [3]

COC(=O)C[C@@H]1C(C(=O)O)=CO[C@@H](O[C@@H]2O[C@H](CO)[C@@H](O)[C@H](O)[C@H]2O)/C1=C\COC(=O)/C=C/c1ccc(O)c(OC)c1
inactive: activation [1] 6.87% | Potency [2] | Potency [3]

CCC/C=C/C=C/C1CC(O)C2(O)C(=O)OCC12 (configuration not stated)
inactive: activation [1] 6.11% | Potency [2] | Potency [3]

CC1=C2C3OC(=O)C(C)C3(O)CCC2(C)CCC1 (configuration not stated)
inactive: activation [1] 2.68% | Potency [2] | Potency [3]

CC1(C)CC[C@]2(C(=O)O)CC[C@]3(C)C(=CCC4[C@@]5(C)C[C@H](O)[C@H](O[C@@H]6O[C@H](CO)[C@@H](O)[C@H](O)[C@H]6O)[C@@](C)(CO)C5[C@H](O)C[C@]43C)[C@@H]2C1 (some centres not stated)
inactive: activation [1] -13% | Potency [2] | Potency [3]

COC(=O)C1=COC(O[C@@H]2O[C@H](COC(=O)/C=C/c3ccc(O)cc3)[C@@H](O)[C@H](O)[C@H]2O)C2C(CO)=CCC12 (some centres not stated)
inactive: activation [1] -23.7% | Potency [2] | Potency [3]

CC(=O)O[C@@H]1C(=O)C(C)=C(CCC(C)CC(=O)O)[C@@]2(C)CCCC(C)(C)C12 (some centres not stated)
inactive: activation [1] 0.893% | Potency [2] | Potency [3]

CC1CCCCN1S(=O)(=O)c1ccc(N2CCCC2=O)cc1 (configuration not stated)
inactive: activation [1] 2.86% | Potency [2] | Potency [3]

O=C(O[C@@H]1O[C@H](CO)[C@@H](O)[C@H](O)[C@H]1O)c1ccccc1
inactive: activation [1] -9.82% | Potency [2] | Potency [3]
